# Screens: PubChem BioAssay, several laboratories
# The list is not random: actives were taken first. Their share in the collection is about 1.8%.
# Measles CPE = compounds protecting cells from measles virus cytopathic effect, primary screen, measles RdRp inhibitor project, single point, MLSMR library, absorbance. Measles virus-infected cells, CPE protection. protection (pct of control), % at 4 µM. 1.5% of 140,000 active. AID 841, 2007; in the data active = protection mostly above about 24%, no sharp cut-off; inactive = mostly below about 26%
# Phagocytosis inh = inhibitors of macrophage phagocytosis, primary screen, imaging, J774A.1 cells, IgG beads | J774A.1 macrophage IgG-bead phagocytosis | 0.07% of 110,000 active | inhibition, % at 5 µM;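 active = inhibition above the mean of the plate negative controls plus 5 SD, cut at about 13% in these data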;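 also: phagocytic index as fraction of beads internalized from green versus red external bead signal; plate controls were DMSO negative control for no effect and cytochalasin-D positive control for full effect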
# sdo1 growth = growth rescue of sdo1-depleted yeast, primary screen, S. cerevisiae, bone marrow failure model. z-score at 10 µM. AID 817, 2007. S. cerevisiae sdo1-depleted JHY4D growth rescue, OD600 30 h; hits give high values; pdr5 snq2 efflux-pump mutant strain. 0.21% of 140,000 active;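 active = z-score above 3 at both the 24 hr and the 30 hr optical density reads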;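 also: z-score against mean and SD of all compound wells on the same plate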
# * = called active by the depositor; · = not tested or not shown; [ ] = dose if it differs, or a comment.
SMILES,Measles CPE,Phagocytosis inh,sdo1 growth
Cc1ccc(C)c(NC(=O)CSc2nc3c(c(=O)n2C)SC(C)C3)c1 (configuration not stated),20,-2,-0.51
CC1Cc2nc(SCC(=O)Nc3ccc(F)cc3F)n(C)c(=O)c2S1 (configuration not stated),41*,-1,-2.2
Cc1ccc(SC(CC(=O)c2ccc(C)cc2)C(=O)O)cc1 (configuration not stated),6,1,1.4
C=CCSc1nnc(-c2c[nH]c3ccccc23)n1CC,8,1,-0.37
COc1cc(C)nc(N2CCCC(C(=O)Nc3cccc(Cl)c3Cl)C2)n1 (configuration not stated),6,2,-2.7
COc1cc(/C=C/C(=O)OCC(=O)N2CCc3ccccc3C2)ccc1O,11,66*[artifact],-0.95
CCOC(=O)C(=CNc1ccc(C)cc1C)C(=O)OCC,37*,0,-0.7
COC(=O)[C@H](C)NC(=O)NC1CCCc2ccccc21 (some centres not stated),56*,0,0.61
Cc1cccc(C)c1NC(=O)N1CCC(n2cnc3ccccc32)CC1,13,-2,0.36
Cc1cccc(-c2nc(C#N)c(NC3CCCCC3)o2)c1,43*,0,-1.2
CCCCOc1ccc(C(=O)N/C(=C/C=C/c2ccccc2)C(=O)NCCO)cc1,7,-11,0.72
Cc1ccc(C)c(N(CC(N)=O)S(C)(=O)=O)c1,50*,0,0.43
COc1cc(NC(=O)CSc2nnnn2-c2ccccc2)cc(OC)c1OC,104*,-2,-1.9
Cc1cc(C)c(C)c(S(=O)(=O)N2CCN(CC(=O)Nc3sccc3C#N)CC2)c1C,1,5,0.26
COc1ccc(-n2nnnc2-c2cccc(OC)c2)cc1,6,4,-0.86
CCOC(=O)C1CCCN(S(=O)(=O)c2cccs2)C1 (configuration not stated),29*,·,0.96
CCn1c(SCC(=O)Nc2oc(-c3ccccc3)c(-c3ccccc3)c2C#N)nnc1-c1cc(OC)cc(OC)c1,8,0,-0.21
CCn1ncc(C2=NOC(C(=O)Nc3ccc4c(c3)OCO4)C2)c1C (configuration not stated),6,3,0.14
COCCn1c(C)cc(/C=C2/NC(=O)N(c3ccc(Cl)cc3)C2=O)c1C,6,-5,0.05
Cc1cccnc1NC(=O)CSc1nnc(Cc2ccccc2)o1,5,·,-0.42
O=C(Nc1nnc(COc2ccccc2)s1)c1ccco1,45*,-2,-1.3
CN(C)c1nc(SCCOC(=O)COc2ccc(Cl)cc2Cl)nc(N(C)C)n1,105*,0,0.62
COc1cc(/C=N/NC(=O)CN2CCCCC2)ccc1OCc1ccccc1,34*,·,-0.04
CCOC(=O)C(NCCc1ccccc1F)(NC(C)=O)C(F)(F)F (configuration not stated),7,·,0.11
Cc1ccc(C)c(NC(=O)CSc2nnc3n2CCCCC3)c1,8,-6,0.65
SMILES,Measles CPE,Phagocytosis inh,sdo1 growth
COc1ccc(N(CC(=O)Nc2cccc(N(C)S(C)(=O)=O)c2)S(C)(=O)=O)cc1OC,43*,1,-0.26
N#CCSc1nnc(COc2ccc3ccccc3c2)o1,46*,0,-1.2
CC1(C)CC(=O)C2=C(C1)N(c1ccccc1)C(=O)C2(O)C(F)(F)F (configuration not stated),16,-6,0.41
COc1ccc(CNC(=O)C(c2ccc(C)o2)N(Cc2cccs2)C(=O)Cc2cccs2)cc1 (configuration not stated),7,·,-1.5
C=CCOc1nc(-c2ccncc2)nc2ccccc12,30*,0,-2.6
COc1ccc2nc(C)cc(N3CCOCC3)c2c1,4,0,0.62
C=CCNS(=O)(=O)c1ccc(OCC(=O)OC)cc1,2,-3,0.55
CN(c1ccccc1C(=O)N1CCN(c2ccccc2)CC1)S(C)(=O)=O,20,·,-0.09
CN(c1ncc(C(F)(F)F)cc1Cl)n1cc(C(N)=O)c2ccccc2c1=O,1,0,-0.43
Cc1cc(C)cc(NC(=O)c2nccnc2C(=O)O)c1,6,0,0.5
c1ccc(-c2nc(Sc3ncnc4c3cnn4-c3ccccc3)n[nH]2)cc1,3,-2,-2.6
CCN(CC)c1ccc(NC(=O)/C=C/c2cc(Br)ccc2OC)cc1,7,·,-2.1
O=C(NCc1ccccn1)C1CCC(=O)N1C1CCCCC1 (configuration not stated),5,0,1.2
CCn1nc(C)c(C(=O)Nc2cc(Oc3ccc(Cl)cc3)cc([N+](=O)[O-])c2)c1C,12,·,-1.9
Cc1ccc(Cl)cc1N1CCN(C(=O)C2CCN(S(=O)(=O)c3c(C)nn(C)c3C)CC2)CC1,13,-2,-0.28
